Data published in PubChem BioAssay (NCI).
This is part of a sample that, as a whole, favours compounds with a hit. Of some 83,000 tested, about 20% had one in any assay.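 Plates (96-well) were seeded with cells, treated with compound at one concentration, and incubated for 48 hours before percent growth was determined.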 Values without a mark were called inactive. Calls of active or inactive are those of the source. Rule for the calls: active = growth percent below 10; inactive = the rest.

How the values were obtained:
Test in all cases: NCI-60 one-dose screen, 48 h (100 = growth as untreated, 0 = no growth, -100 = all killed)
Details in all cases: 10 µM unless noted
NCI-H23 lung = system: NCI-H23 lung
NCI-H226 lung = system: NCI-H226 lung
NCI-H322M lung = system: NCI-H322M lung
HOP-62 NSCLC = system: HOP-62 NSCLC
NCI-H460 lung = system: NCI-H460 lung
HOP-92 NSCLC = system: HOP-92 NSCLC
NCI-H522 lung = system: NCI-H522 lung
A549/ATCC NSCLC = system: A549/ATCC NSCLC
786-0 renal = system: 786-0 renal
COLO 205 colon = system: COLO 205 colon

SMILES	growth (NCI-H23 lung)	growth (NCI-H226 lung)	growth (NCI-H322M lung)	growth (HOP-62 NSCLC)	growth (NCI-H460 lung)	growth (HOP-92 NSCLC)	growth (NCI-H522 lung)	growth (A549/ATCC NSCLC)	growth (786-0 renal)	growth (COLO 205 colon)
CCN(CC)CCOc1ccc(/C(=C(\C)c2ccc(Cl)cc2)c2ccc(Cl)cc2)cc1	60.7%	102%	87.3%	95.2%	36.4%	80.5%	81.7%	45.2%	60.2%	8.85% (active)
C[C@@H]1COCCN1c1cc(C2([S@](C)(=N)=O)CC2)nc(-c2ccnc3[nH]ccc23)n1	-1.16% (active)	39.5%	3.93% (active)	8.86% (active)	9.37% (active)	23%	30.9%	8.97% (active)	2.08% (active)	42.3%
Clc1ccc(/C=C/c2cc(N3CCOCC3)c3cc(Cl)c(Cl)cc3n2)cc1	100%	85.5%	94.3%	122%	95%	96.6%	-43.7% (active)	79.9%	-11% (active)	98.1%
CCc1ccc(C2=C(O)C(=O)C(c3ccc(CC)cc3)=C(O)C2=O)cc1	-17.4% (active)	-3.98% (active)	-19.6% (active)	-12.8% (active)	-19.8% (active)	-47.9% (active)	-20.7% (active)	-58.3% (active)	0.0366% (active)	5.7% (active)
C/C(=C(/c1ccc(Cl)cc1)c1ccc(OCCN2CCCCCC2)cc1)c1ccccc1	74.9%	95.8%	93.2%	90.3%	76.3%	82.6%	72.9%	67.8%	82%	15.9%
O=C1CC(c2ccc(Cl)cc2)c2ncn(-c3cccc(Cl)c3)c2N1 (stereo not given)	72%	71%	91.6%	51.2%	34%	60.8%	27.6%	45.2%	55%	97.7%
COc1cccc2cc(-c3nc(C4CCC(C(=O)O)CC4)n4ncnc(N)c34)[nH]c12 (stereo not given)	7.94% (active)	7.69% (active)	9.76% (active)	-10% (active)	11.1%	-14.5% (active)	-1.72% (active)	5.25% (active)	-5.64% (active)	1.83% (active)
Cc1cc(Oc2ccccc2)ccc1Nc1ncnc2ccc(-c3cnc(Cl)c(NS(C)(=O)=O)c3)cc12	28.5%	36.9%	0.949% (active)	28.2%	18%	-14% (active)	32.1%	11%	16.8%	12.1%
C=C1C[C@H](O)[C@H](Br)C(C)(C)[C@@]12CCC(C)=C(Cl)C2	12.9%	14.8%	40.3%	35.6%	13%	23.6%	15.7%	6.49% (active)	16.7%	-79.1% (active)
CNC(=O)c1cccc2cc(Oc3ccnc4cc(OCC5(N)CC5)c(OC)cc34)ccc12	63.9%	47.1%	74.3%	51.7%	56%	64.6%	46.3%	57.4%	76.8%	58%
C[C@@H](N)c1ccc(C(=O)Nc2ccnc3[nH]ccc23)cc1	45%	51%	41.5%	13.9%	47.9%	55.6%	11%	14.8%	33.2%	5.34% (active)
C/C=C/C=N/NC(=S)Nc1ccccc1	90.7%	95.8%	90.6%	86%	112%	93%	82.7%	79.4%	106%	101%
COc1cnc2c(c1)C(=O)c1c-2n(CCCN2CCC(O)CC2)c(=O)c2cc(Cl)ccc12	11.8%	39.3%	46.4%	23.6%	-60.8% (active)	77.3%	32.4%	-65.8% (active)	4.34% (active)	47.1%
O=C(Cc1ccc(/C=C/C(=O)c2ncc[nH]2)cc1)Nc1ccc(S(F)(F)(F)(F)F)cc1	68.5%	93.7%	95%	93.8%	98.2%	97%	65.8%	76.7%	88.5%	82.7%
Cc1ccc(C(=O)Nc2ccc(CN3CCN(C)CC3)c(C(F)(F)F)c2)cc1C#Cc1cnc2cccnn12	-84.8% (active)	-96.8% (active)	-98.8% (active)	-93.6% (active)	-83.3% (active)	-74.1% (active)	-86.6% (active)	-95.1% (active)	-91% (active)	-88.2% (active)
CCC1(/C=N/NC(N)=S)NC(=O)NC1=O (stereo not given)	99.2%	96.6%	106%	78.8%	109%	95.5%	83.2%	62.5%	105%	111%
Cn1cc(-c2ncnc3ccc(-c4cnc(Cl)c(NS(C)(=O)=O)c4)cc23)c2ccccc21	29.7%	16.4%	0.878% (active)	16.2%	8.88% (active)	-8.63% (active)	17%	6.57% (active)	12%	16.4%
COc1cc(NCCCN)c2ncccc2c1	70.8%	92.7%	82.9%	79.4%	74%	50.7%	84%	95.9%	95.7%	91.8%
CCNC(=O)Nc1nc2ccc(Oc3ccnc(C(=O)NC)c3)cc2s1	90.1%	84.5%	102%	76.1%	73.4%	70.6%	56.6%	62.4%	88.3%	56.1%
N#Cc1c(NC(=O)c2ccco2)[n+]([O-])c2cc(F)c(F)cc2[n+]1[O-]	82.7%	103%	103%	120%	106%	-4.85% (active)	59.2%	97.1%	98.5%	98.3%
C=CC(=O)Nc1cc2c(Nc3ccc(F)c(Cl)c3)ncnc2cc1OCCCN1CCOCC1	-54.4% (active)	40.2%	-15.2% (active)	12.1%	31.2%	-51.7% (active)	-74.6% (active)	22.9%	2.4% (active)	8.89% (active)
Cc1ccc(NC(=O)NC(=O)CSc2nc3ccccc3nc2C)cc1	42.6%	59.4%	95.1%	45%	64.9%	36.1%	40.8%	70.2%	-16.3% (active)	81.1%
OCCNC(=S)Nc1ccc(-c2nc(N3C[C@H]4CC[C@@H](C3)O4)c3cccn3n2)cc1	17.4%	0.203% (active)	19.3%	-14.3% (active)	11%	-21.2% (active)	13.3%	-1.6% (active)	1.86% (active)	-8.64% (active)
COc1ccc(-c2ccc3ncc4c(c3c2)n(-c2ccc(N3CCNCC3)c(C(F)(F)F)c2)c(=O)n4C)cn1	-71.6% (active)	-66.4% (active)	-89.6% (active)	-72% (active)	-82.9% (active)	-83.2% (active)	-61.7% (active)	-83.2% (active)	-81.1% (active)	-73.9% (active)
CCCCOc1nc2cc(Cl)ccc2cc1/C=C/c1cc(/C=C/c2cc3ccc(Cl)cc3nc2OCCCC)n(-c2ccccc2)n1	83.3%	75.1%	92.5%	32.3%	98.3%	76.8%	61%	75.4%	64%	88.3%
Cc1cc(NCC(=O)Nc2ccc(-c3nc4ccccc4s3)cc2)no1	82.8%	91%	102%	111%	103%	100%	82.1%	92.3%	102%	108%
